From article PMC7819943, “Rice protein-binding microarrays: a tool to detect cis-acting elements near promoter regions in rice”
Over roughly 39,000 sequences, “fluorescence intensity (a.u.)” has its median near 4,300; the highest 2% begin near 39,000. What follows is part of a selection rich in the highest values, with near analogues and random picks from the rest.

The sequences below were run against T1, OsSMF1 (Oryza sativa, UniProt Q6ZLB0 1-436) (assay: protein-binding microarray (RPBM); PBS, 2% BSA, 51.3 ng/ul salmon testes DNA, 50 uM zinc acetate, 200 nM TF, 25 C, 1 h; high values mean tight binding). Conditions: protein: recombinant; tags: N-terminal polyhistidine and DsRed monomer fusion (pET32a); chain copies: 2; label: CyDye5-dUTP incorporated in the synthesized complementary strand; 3' TTTTT single-stranded linker to array surface; dsDNA, one strand shown.
T1 sequence: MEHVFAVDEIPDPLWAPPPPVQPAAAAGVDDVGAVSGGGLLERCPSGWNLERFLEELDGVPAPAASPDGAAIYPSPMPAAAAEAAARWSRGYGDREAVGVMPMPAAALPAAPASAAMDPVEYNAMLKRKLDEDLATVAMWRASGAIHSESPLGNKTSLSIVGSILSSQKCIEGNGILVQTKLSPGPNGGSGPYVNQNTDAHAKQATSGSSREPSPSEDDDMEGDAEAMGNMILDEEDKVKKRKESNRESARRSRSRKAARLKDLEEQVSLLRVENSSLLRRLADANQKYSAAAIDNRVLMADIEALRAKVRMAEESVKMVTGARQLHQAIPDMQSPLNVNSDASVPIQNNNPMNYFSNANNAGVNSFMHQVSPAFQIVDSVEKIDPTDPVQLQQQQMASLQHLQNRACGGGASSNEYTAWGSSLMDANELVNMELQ
In short: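 Binding signal is defined as the fluorescence intensity of each feature in arbitrary units, read on an Axon 4000B scanner. Transcription factors with N-terminal polyhistidine and DsRed fusions came from E. coli BL21-CodonPlus and were purified on Ni–NTA. They were incubated at 200 nM for 1 h at 25 °C on a custom Agilent array that had been made double-stranded with Cy5-dUTP, with 50 µM zinc acetate present, and the array was washed.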

Sequence	binding signal
CACATTGAGTCAGCTGCCACGTCGGATAAAACCGGAGTCACGGAGTCACCTAGTGCAG	15000 fluorescence intensity (a.u.)
GGTGACAATTGTCATTTGCTCAGCAACTAACATTACTAAACGGAGTCACCTAGTGCAG	18200 fluorescence intensity (a.u.)
GTCCAGATTCGTTGTACTAGAATATGTCAGATCCAGTCCTCGGAGTCACCTAGTGCAG	3410 fluorescence intensity (a.u.)
CAACATGCACGTACTACGTGTGCTTGCATTGCATGCATGCCGGAGTCACCTAGTGCAG	4450 fluorescence intensity (a.u.)
CCCGCGCCGCGGCGGATCGATGGAGCTGTTCGAGCGCGCGCGGAGTCACCTAGTGCAG	3160 fluorescence intensity (a.u.)
AGAAATCAACTTCAAACCTTTATTCTCAACATCAGGAGATCGGAGTCACCTAGTGCAG	26000 fluorescence intensity (a.u.)
CTGTTGCCTACTCCCTCCTCAATCCTGCAGAAGTTTCTGACGGAGTCACCTAGTGCAG	3240 fluorescence intensity (a.u.)
GATGCACCACTGCTGCGTCGCACGTTCCACCCCATTCCACCGGAGTCACCTAGTGCAG	3520 fluorescence intensity (a.u.)
CTTCACTAAGGTCATCGTCGTGCCTTCCTCGTCCTCCTCCCGGAGTCACCTAGTGCAG	43800 fluorescence intensity (a.u.)
CTAATGGGACTGCTGCTACCCTATCTTTAGTCCGGGACTACGGAGTCACCTAGTGCAG	3270 fluorescence intensity (a.u.)
TGGCAAATAGTTCCGTGATGTCAGCTTGGAAGCATCCTGCCGGAGTCACCTAGTGCAG	6410 fluorescence intensity (a.u.)
TGAGCCCATTCTATCTTGTACCAATTTGTGGGATATGGCCCGGAGTCACCTAGTGCAG	41000 fluorescence intensity (a.u.)
TTTGGTTAGTGAATTTAGCTATCCTCTCCTTGACTTCCTACGGAGTCACCTAGTGCAG	3660 fluorescence intensity (a.u.)
TTAACTCGGTCTTCATCCTGTGTGACGCCTACGATACAACCGGAGTCACCTAGTGCAG	4380 fluorescence intensity (a.u.)
TTTGGTTTCCGGCCAAACATTGCCACGCCTAACTTAAGGCCGGAGTCACCTAGTGCAG	5170 fluorescence intensity (a.u.)
CAACAATACAGTTATTGGTAATTACAAGCTACTAGTATACCGGAGTCACCTAGTGCAG	18600 fluorescence intensity (a.u.)
AGCTTCGGAGGCTGTACACGTAATGTGGTCGCTTGTTTGTCGGAGTCACCTAGTGCAG	9220 fluorescence intensity (a.u.)
GGCATGGGTATGGGTCATCACTACCCATGCCCGCTTTGCCCGGAGTCACCTAGTGCAG	4410 fluorescence intensity (a.u.)
TGTGATGTGGGCATGCGTGTGCGCACGTGTTCTATTGGTGCGGAGTCACCTAGTGCAG	17600 fluorescence intensity (a.u.)
TATGTGTTGACACCAAGGCTGACTCGGTTTTCGTCAAGGTCGGAGTCACCTAGTGCAG	6530 fluorescence intensity (a.u.)
AACAAGTGTGTTGGTGGTGGTGGAAGTTGTTACAGAATTGCGGAGTCACCTAGTGCAG	3470 fluorescence intensity (a.u.)

Sequence	binding signal
AAGGGCAGCTCAGTCATGGCTGCCACGAGGACAGATGTGGCGGAGTCACCTAGTGCAG	4760 fluorescence intensity (a.u.)
GGAGTGGCGGGGTTGCGGCATTGGGAGCTGACGTGGCCGCCGGAGTCACCTAGTGCAG	25400 fluorescence intensity (a.u.)
AATTTCAGTACTCAGTTCATTAAATTAATTAAAGAAAGGCCGGAGTCACCTAGTGCAG	51100 fluorescence intensity (a.u.)
CTATCCGTCCAAATTAGGCTATCTCTAAAGATTAACTAACCGGAGTCACCTAGTGCAG	41000 fluorescence intensity (a.u.)
CCGTATACATAGCTAGCTGTCTGTGATGCATGCATGGTCACGGAGTCACCTAGTGCAG	44200 fluorescence intensity (a.u.)
TGCATCACACGTACACATCTATCCATCGATCCAGTCCGCCCGGAGTCACCTAGTGCAG	4610 fluorescence intensity (a.u.)
TATATATATATATATATATAAAGTGTATGACATGTGATCACGGAGTCACCTAGTGCAG	3970 fluorescence intensity (a.u.)
ATTTAGTGCTAAATATGTAGTTTCATGATACATCATGTTACGGAGTCACCTAGTGCAG	3850 fluorescence intensity (a.u.)
CAAATGTCGATTTGGTTGTGGACATGTCAATGCCGATCAACGGAGTCACCTAGTGCAG	50200 fluorescence intensity (a.u.)
TTCTCCCACCGCATCCTCTCTCCCCTTGAGTATTTACTTTCGGAGTCACCTAGTGCAG	3420 fluorescence intensity (a.u.)
CTTCCTTTGATAATATAATATATAGATAAATTCTCTAAGACGGAGTCACCTAGTGCAG	3200 fluorescence intensity (a.u.)
TATTGATTGATTGGTTAGTACTACAGTACTGTAGGAGTGGCGGAGTCACCTAGTGCAG	29800 fluorescence intensity (a.u.)
ATATCGACTACACACTGTTCTTGGCTACATCGATTGATTGCGGAGTCACCTAGTGCAG	4840 fluorescence intensity (a.u.)
TTTTAGCCTCCTTTTGGTTAATCTTTGTTTGATCCAAGAACGGAGTCACCTAGTGCAG	10200 fluorescence intensity (a.u.)
GTACATCAAACATTATCAATATCGGACACATAATCCATTGCGGAGTCACCTAGTGCAG	3850 fluorescence intensity (a.u.)
TCCTGTCCTTCTTTCTCTTCAAGTCCTTCCTCTTCACTCCCGGAGTCACCTAGTGCAG	65500 fluorescence intensity (a.u.)
CAGGGAGCATTGAGATTCACTTTGTCACGATGGTAATATACGGAGTCACCTAGTGCAG	22600 fluorescence intensity (a.u.)
CGTACGGCACCGAGTTATCGCCGCCAGGTCAGTTGGTTTACGGAGTCACCTAGTGCAG	3690 fluorescence intensity (a.u.)
GTCGTCTAGTAGTAGTAGCCTACCACCACCTCCCTCGGCGCGGAGTCACCTAGTGCAG	3230 fluorescence intensity (a.u.)
GCCGGTCGAACCGCCCGAACACCTACGGTCAGACCGCTGCCGGAGTCACCTAGTGCAG	3360 fluorescence intensity (a.u.)
GCTTCTGCTGTGGCTGTGCTGAGCTTTCACAGTCACAGCCCGGAGTCACCTAGTGCAG	3550 fluorescence intensity (a.u.)
